Here are results for four molecules from PubChem BioAssay AID1159580 (chemical genetic matrix, 2015).

This assay in a line: chemical genetic growth profiling, strain panel (AID 1159580).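 Further: tested at 20 µM; growth read once vehicle control cultures reached saturation at 30 °C; 1 = growth at the plate median or of vehicle wells; lower values mean less growth of the strain.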 The note with it: growth OD.
Where [1] appears, read: S. cerevisiae deletion strains, locus YDR150W, strain NUM1, hits give low values.
Where [2] appears, read: S. cerevisiae deletion strains, locus YGR078C, strain PAC10, hits give low values.
Setting [3] is: S. cerevisiae deletion strains, locus YNL153C, strain GIM3, hits give low values.
Where [4] appears, read: S. cerevisiae deletion strains, locus YNL322C, strain KRE1, hits give low values.
[5] abbreviates: S. cerevisiae deletion strains, locus YPL055C, strain LGE1, hits give low values.
Where [6] appears, read: S. cerevisiae deletion strains, locus YAL040C, strain CLN3, hits give low values.
Setting [7] is: S. cerevisiae deletion strains, locus YCL061C, strain MRC1 (second series), hits give low values.
[8] abbreviates: S. cerevisiae deletion strains, locus YDR363W, strain ESC2, hits give low values.
Where [9] appears, read: S. cerevisiae deletion strains, locus YER002W, strain NOP16, hits give low values.
[10] abbreviates: S. cerevisiae deletion strains, locus YGR229C, strain SMI1, hits give low values.
Where [11] appears, read: S. cerevisiae deletion strains, locus YMR307W, strain GAS1, hits give low values.
The mark [12] stands for this setting: S. cerevisiae deletion strains, locus YNL175C, strain NOP13, hits give low values.
The mark [13] stands for this setting: S. cerevisiae deletion strains, locus YNL197C, strain WHI3, hits give low values.
[14] abbreviates: S. cerevisiae deletion strains, locus YNL224C, strain SQS1, hits give low values.
The mark [15] stands for this setting: S. cerevisiae deletion strains, locus YOR083W, strain WHI5 (second series), hits give low values.

Screen size: about 5,500 compounds; about 2,000 (36%) were called active. Another 18% or so got no clear call; they are omitted. The list shows a part of the results. A number with no mark means an inactive call. No stated cut-off is given here; in the data, active means normalized growth mostly below about 0.91 (no sharp cut-off); inconclusive means no clear call, values can overlap the other calls; inactive means mostly above about 0.92.

With `Cc1cc(/C=N/NC(N)=S)c2c(C)ccc(C(C)C)cc1-2`, the normalized growth by setting is: (S. cerevisiae deletion strains, locus YAL013W, strain DEP1, hits give low values) 1.02; (S. cerevisiae deletion strains, locus YBR229C, strain ROT2, hits give low values) 1.04; (S. cerevisiae deletion strains, locus YCL061C, strain MRC1, hits give low values) 1.02; (S. cerevisiae deletion strains, locus YDL101C, strain DUN1, hits give low values) 1.05; (S. cerevisiae deletion strains, locus YDL134C, strain PPH21, hits give low values) 1.01; under setting [1], 1. Further, the normalized growth was 1.01 (S. cerevisiae deletion strains, locus YEL061C, strain CIN8, hits give low values); 1.01 under setting [2]; 1.12 (S. cerevisiae deletion strains, locus YHR030C, strain SLT2, hits give low values); 1.06 (S. cerevisiae deletion strains, locus YHR087W, strain rtc3, hits give low values); 1.01 (S. cerevisiae deletion strains, locus YJR043C, strain POL32, hits give low values); 1.02 (S. cerevisiae deletion strains, locus YJR075W, strain HOC1, hits give low values). The normalized growth is 1.02 (S. cerevisiae deletion strains, locus YLR039C, strain RIC1, hits give low values); 1.03 (S. cerevisiae deletion strains, locus YLR058C, strain SHM2 (second series), hits give low values); 1.03 (S. cerevisiae deletion strains, locus YLR085C, strain ARP6, hits give low values); 1.02 (S. cerevisiae deletion strains, locus YLR262C, strain YPT6, hits give low values); 1.07 (S. cerevisiae deletion strains, locus YML094W, strain GIM5, hits give low values); 1.03 (S. cerevisiae deletion strains, locus YMR219W, strain ESC1, hits give low values). In addition, the normalized growth is 0.986 (S. cerevisiae deletion strains, locus YMR263W, strain SAP30, hits give low values); 1.02 under setting [3]; 1.05 (S. cerevisiae deletion strains, locus YNL298W, strain CLA4 (second series), hits give low values); 1.06 [resistant] (active) under setting [4]; 1.08 (S. cerevisiae deletion strains, locus YNR030W, strain Alg12, hits give low values); 1.04 under setting [5]. The normalized growth is 1.01 (S. cerevisiae deletion strains, locus YPL241C, strain CIN2, hits give low values); 1.17 (S. cerevisiae deletion strains, locus YPR135W, strain CTF4, hits give low values); 1.02 (S. cerevisiae strains, strain wild type, hits give low values).

On to `C[C@H](Cc1ccc2c(c1)OC(C(=O)O)(C(=O)O)O2)NC[C@H](O)c1cccc(Cl)c1`, for which the normalized growth under setting [6] was 1.02; the normalized growth under setting [7] was 1.01; the normalized growth under setting [8] was 0.998; the normalized growth under setting [9] was 0.992; the normalized growth under setting [2] is 1.01; the normalized growth under setting [10] is 1.01. Further, the normalized growth was 1.02 under setting [11]; 0.967 under setting [3]; 1 under setting [12]; 0.987 under setting [13]; 1 under setting [14]; 1 under setting [4]. For the same molecule, the normalized growth under setting [15] was 0.985.

In the case of `CC(Cc1ccc(OCC(=O)O)cc1)NCC(O)c1cccc(Cl)c1` (configuration not stated), the normalized growth is 0.97 under setting [6]; 0.182 (active) under setting [1]; 1.01 under setting [9]; 1.01 under setting [2]; 1.02 under setting [10]; 1.02 (S. cerevisiae deletion strains, locus YNL128W, strain TEP1, hits give low values). In addition, the normalized growth was 0.984 under setting [12], 0.979 under setting [13], 0.99 under setting [14] and 0.977 under setting [15].

In the case of `CN(C(=O)Cc1ccc(Cl)c(Cl)c1)C(CN1CCCC1)c1cccc(OCC(=O)O)c1` (configuration not stated), the normalized growth was 0.998 under setting [6]; 0.995 under setting [7]; 1 under setting [1]; 0.961 under setting [8]; 0.992 under setting [9]; 0.989 under setting [11]. Moreover, the normalized growth under setting [3] was 1.01; the normalized growth under setting [12] is 0.995; the normalized growth under setting [13] was 0.997; the normalized growth under setting [14] was 0.99; the normalized growth under setting [15] was 0.999; the normalized growth under setting [5] is 1.01.
